Laboratory results reported in PubChem BioAssay AID1159580 (chemical genetic matrix, 2015).
Values joined by “and” are separate entries in the source; they are usually repeats but may differ in a detail not shown here. Equal entries are not always repeated. About 2,000 (36%) of roughly 5,500 compounds were called active. About 18% were inconclusive and are not listed. No stated cut-off is given here; in the data, active means normalized growth mostly below about 0.91 (no sharp cut-off); inconclusive means no clear call, values can overlap the other calls; inactive means mostly above about 0.92. This is one part of the list.

Assay: chemical genetic growth profiling, strain panel (AID 1159580);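 further: tested at 20 µM; growth read once vehicle control cultures reached saturation at 30 °C; 1 = growth at the plate median or of vehicle wells; lower values mean less growth of the strain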
Details: S. cerevisiae deletion strains, growth OD

Measured: normalized growth

COC(=O)C(O)c1ccccc1 (stereo unspecified)
inactive: locus YAL021C, strain ccr4, active compounds read low 1.02 | locus YAL026C, strain drs2, active compounds read low 1.01 | locus YAL030W, strain snc1, active compounds read low 0.984 | locus YBL061C, strain skt5, active compounds read low 0.996 | locus YBR009C, strain hhf1, active compounds read low 1.01 | locus YBR021W, strain FUR4, active compounds read low 1.06 | locus YBR023C, strain chs3, active compounds read low 1.01 | locus YBR171W, strain sec66, active compounds read low 0.99 | locus YBR229C, strain ROT2, active compounds read low 0.999 | locus YBR231C, strain swc5, active compounds read low 0.961 | locus YBR279W, strain paf1, active compounds read low 0.999 | locus YCL011C, strain gbp2, active compounds read low 1.02 | locus YCL016C, strain dcc1, active compounds read low 1.02 | locus YCL029C, strain bik1, active compounds read low 0.982 | locus YCL069W, strain vba3, active compounds read low 1 | locus YCR088W, strain abp1, active compounds read low 0.99 | locus YDL005C, strain med2, active compounds read low 0.984 | locus YDL035C, strain GPR1, active compounds read low 1.05 | locus YDL040C, strain nat1, active compounds read low 0.991 | locus YDL074C, strain BRE1, active compounds read low 1.05 | locus YDL101C, strain DUN1, active compounds read low 0.977 | locus YDL134C, strain PPH21, active compounds read low 0.964 | locus YDL185W, strain tfp1, active compounds read low 0.949 | locus YDL192W, strain arf1, active compounds read low 1.01 | locus YDR001C, strain nth1, active compounds read low 0.99 | locus YDR069C, strain doa4, active compounds read low 0.996 | locus YDR101C, strain arx1, active compounds read low 1.05 | locus YDR137W, strain rgp1, active compounds read low 1.01 | locus YDR159W, strain sac3, active compounds read low 0.973 | locus YDR162C, strain NBP2, active compounds read low 0.975 | locus YDR195W, strain ref2 0.909 | locus YDR297W, strain sur2, active compounds read low 0.992 | locus YDR318W, strain mcm21, active compounds read low 0.985 | locus YDR334W, strain swr1, active compounds read low 0.98 | locus YDR335W, strain msn5, active compounds read low 1.01 | locus YDR388W, active compounds read low 0.973 | locus YDR392W, strain spt3, active compounds read low 1.02 | locus YDR502C, strain sam2, active compounds read low 0.969 | locus YEL003W, strain gim4, active compounds read low 0.99 | locus YEL037C, strain rad23, active compounds read low 0.992 | locus YEL061C, strain CIN8 (second series), active compounds read low 0.983 | locus YEL061C, strain CIN8, active compounds read low 0.991 | locus YER015W, strain faa2, active compounds read low 1.01 | locus YER016W, strain bim1, active compounds read low 0.993 | locus YER110C, active compounds read low 0.984 | locus YER111C, strain swi4, active compounds read low 0.981 | locus YER155C, strain BEM2 (second series), active compounds read low 0.978 | locus YER155C, strain BEM2, active compounds read low 0.988 | locus YER167W, strain BCK2, active compounds read low 1.01 | locus YFR010W, strain ubp6, active compounds read low 0.974 | locus YGL078C, strain dbp3, active compounds read low 0.974 | locus YGL086W, strain mad1, active compounds read low 0.996 | locus YGL167C, strain pmr1, active compounds read low 0.995 | locus YGL173C, strain kem1, active compounds read low 0.981 | locus YGL227W, strain vid30, active compounds read low 1 | locus YGL240W, strain doc1, active compounds read low 0.99 | locus YGL248W, strain PDE1, active compounds read low 0.983 | locus YGL253W, strain hxk2, active compounds read low 0.983 | locus YGR078C, strain PAC10, active compounds read low 0.974 | locus YGR135W, strain pre9, active compounds read low 0.941 | locus YGR229C, strain SMI1, active compounds read low 0.961 | locus YGR252W, strain gcn5, active compounds read low 1.02 | locus YHR013C, strain ard1, active compounds read low 1 | locus YHR027C, strain rpn1, active compounds read low 0.986 | locus YHR030C, strain SLT2, active compounds read low 1.02 | locus YHR079C, strain IRE1 (second series), active compounds read low 0.971 | locus YHR079C, strain IRE1, active compounds read low 0.996 | locus YHR094C, strain hxt1, active compounds read low 0.983 | locus YHR129C, strain ARP1, active compounds read low 0.993 | locus YHR142W, strain chs7, active compounds read low 1.02 | locus YHR200W, strain rpn10, active compounds read low 0.963 | locus YIL066C, strain RNR3, active compounds read low 1.02 | locus YIL073C, strain SPO22, active compounds read low 0.977 | locus YIL125W, strain kgd1, active compounds read low 1 | locus YIR030C, strain dcg1, active compounds read low 0.975 | locus YJL092W, strain hpr5, active compounds read low 0.991 | locus YJL095W, strain BCK1 (second series), active compounds read low 0.985 | locus YJL095W, strain BCK1, active compounds read low 0.963 and 1.01 | locus YJL115W, strain asf1, active compounds read low 0.981 | locus YJL129C, strain trk1, active compounds read low 0.992 | locus YJL134W, strain LCB3, active compounds read low 0.992 | locus YJL154C, strain vps35, active compounds read low 0.986 | locus YJL164C, strain tpk1, active compounds read low 1.03 | locus YJL166W, strain qcr8, active compounds read low 1.04 | locus YJL168C, strain set2, active compounds read low 0.976 | locus YJL187C, strain SWE1 (second series), active compounds read low 0.98 | locus YJL187C, strain SWE1, active compounds read low 0.997 | locus YJR043C, strain POL32, active compounds read low 1.09 | locus YJR066W, strain TOR1, active compounds read low 0.939 | locus YKL009W, strain mrt4, active compounds read low 1.05 | locus YKL068W, active compounds read low 0.982 | locus YKL085W, strain MDH1 (second series), active compounds read low 0.976 | locus YKL085W, strain MDH1, active compounds read low 0.976 | locus YKL160W, strain elf1, active compounds read low 1.04 | locus YKL190W, strain CNB1, active compounds read low 0.975 | locus YKR001C, strain vps1, active compounds read low 1.02 | locus YKR026C, strain gcn3, active compounds read low 0.981 | locus YKR091W, strain srl3, active compounds read low 0.993 | locus YLL001W, strain dnm1, active compounds read low 0.985 | locus YLL026W, active compounds read low 0.991 | locus YLL041C, strain sdh2, active compounds read low 1.02 | locus YLR027C, strain aat2, active compounds read low 1.02 | locus YLR039C, strain RIC1, active compounds read low 1 | locus YLR058C, strain SHM2, active compounds read low 1.01 | locus YLR102C, strain apc9, active compounds read low 0.981 | locus YLR113W, strain HOG1, active compounds read low 0.983 | locus YLR221C, strain rsa3, active compounds read low 0.999 | locus YLR258W, strain gsy2, active compounds read low 1.02 | locus YLR262C, strain YPT6 (second series), active compounds read low 1.05 | locus YLR268W, strain sec22, active compounds read low 1.03 | locus YLR320W, strain mms22, active compounds read low 0.999 | locus YLR342W, strain FKS1, active compounds read low 1 | locus YLR357W, strain rsc2, active compounds read low 0.983 | locus YLR370C, strain arc18, active compounds read low 0.994 | locus YLR371W, strain rom2, active compounds read low 0.983 | locus YLR384C, strain iki3, active compounds read low 0.98 | locus YLR418C, strain cdc73, active compounds read low 0.953 | locus YML016C, strain PPZ1, active compounds read low 0.977 | locus YML032C, strain rad52, active compounds read low 1.01 | locus YML120C, strain ndi1, active compounds read low 1.01 | locus YML124C, strain tub3, active compounds read low 0.988 | locus YMR058W, strain fet3, active compounds read low 1 | locus YMR078C, strain ctf18, active compounds read low 0.974 | locus YMR125W, strain sto1, active compounds read low 0.998 | locus YMR129W, active compounds read low 0.995 | locus YMR205C, strain PFK2, active compounds read low 1.02 | locus YMR223W, strain ubp8, active compounds read low 0.975 | locus YMR231W, strain pep5, active compounds read low 0.977 | locus YMR307W, strain GAS1, active compounds read low 1.22 | locus YNL067W, strain RPL9B, active compounds read low 0.965 | locus YNL071W, strain lat1, active compounds read low 1.01 | locus YNL153C, strain GIM3, active compounds read low 0.964 | locus YNL183C, strain NPR1, active compounds read low 0.946 | locus YNL209W, strain ssb2, active compounds read low 1.01 | locus YNL233W, strain BNI4, active compounds read low 0.993 | locus YNL248C, strain rpa49, active compounds read low 0.983 | locus YNL250W, strain rad50, active compounds read low 0.943 | locus YNL271C, strain bni1, active compounds read low 0.968 | locus YNL298W, strain CLA4, active compounds read low 0.989 | locus YNL307C, strain MCK1, active compounds read low 0.985 | locus YNL322C, strain KRE1 (second series), active compounds read low 0.992 | locus YNR049C, strain mso1, active compounds read low 0.993 | locus YNR052C, strain pop2, active compounds read low 0.975 | locus YOL012C, strain htz1 0.732 | locus YOL147C, strain pex11, active compounds read low 0.986 | locus YOR001W, strain rrp6, active compounds read low 0.964 | locus YOR061W, strain CKA2, active compounds read low 1.02 | locus YOR069W, strain VPS5, active compounds read low 0.992 | locus YOR070C, strain gyp1, active compounds read low 1.01 | locus YOR080W, strain dia2, active compounds read low 0.98 | locus YOR083W, strain WHI5, active compounds read low 1.05 | locus YOR106W, strain vam3, active compounds read low 1.02 | locus YOR136W, strain idh2, active compounds read low 0.989 | locus YOR144C, strain elg1, active compounds read low 0.998 | locus YOR184W, strain ser1, active compounds read low 1.09 | locus YOR231W, strain MKK1, active compounds read low 1.01 | locus YOR265W, strain rbl2, active compounds read low 0.998 | locus YOR270C, strain vph1, active compounds read low 1.01 | locus YOR290C, strain snf2, active compounds read low 1.06 | locus YOR316C, strain cot1, active compounds read low 0.966 | locus YPL051W, strain arl3, active compounds read low 0.979 | locus YPL078C, strain atp4, active compounds read low 1.04 | locus YPL106C, strain sse1, active compounds read low 0.997 | locus YPL240C, strain hsp82, active compounds read low 0.993 | locus YPL241C, strain CIN2, active compounds read low 0.986 | locus YPL256C, strain CLN2, active compounds read low 0.978 | locus YPR119W, strain clb2, active compounds read low 0.952 | locus YPR141C, strain kar3, active compounds read low 0.961 | locus YPR163C, strain tif3, active compounds read low 0.983 | locus YPR167C, strain met16, active compounds read low 0.979 | strain wtn01, active compounds read low 1.01
